Source: PubChem (National Center for Advancing Translational Sciences (NCATS))
Rows were chosen to be rich in hits. Some 19% of all compounds tested hit in one or more screens of this group.
Pf growth 48h = P. falciparum growth inhibition at 48 hours (one generation) | AID 504832 | Potency, µM (titrated, usually from 28.7 µM), inactives show top-dose activity change, negative = inhibition, hits mostly inhibitors | P. falciparum luciferase growth in erythrocytes, 48 h | 310,000 compounds, 5.9% hits; also: potency is read from the fitted curve at half-maximal effect; % is scaled to controls: 0 for no effect and ±100 for the full control effect
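Cell-based growth assay: transgenic P. falciparum expressing firefly luciferase, cultured in red cells within RPMI 1640 containing 0.5% w/v Albumax, 24 mM bicarbonate and gentamycin. A drop in luciferase activity indicates inhibition.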
AMA1-RON2 inh = disrupts binding of P. falciparum AMA1 to RON2; AlphaScreen AMA1-biotinylated RON2 peptide binding; Potency, µM (series often up to 58.2 µM), for the others: at the top dose activity change, negative = inhibition, usual class: inhibitors; 360,000 compounds, 0.2% hits; AID 720542;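 also: potency is read from the fitted curve at half-maximal effect; 0% = vehicle wells and -100% = peptide control; nearly all actives have a fitted effect of over 45% in size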
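AMA1 (3D7) with his tag at 25 nM final met compounds first, then biotinylated RON2 peptide at 25 nM; detection used donor plus acceptor beads, 10 µg/mL apiece, read by AlphaScreen after 30 min at room temperature.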
Shiga inhibitor = inhibitors of Shiga toxin in Vero cells; inhibition, % at 38.7 µM; AID 2315; Vero cells, Shiga toxin protein synthesis inhibition reporter; 290,000 compounds, 9.2% hits; in the data active = inhibition mostly above about 28%, no sharp cut-off; inactive = mostly below about 43%; also: 0% is about no effect
SARS PLpro yeast = SARS-CoV PLP inhibition in yeast; Potency, µM (titrated, usually from 32.9 µM), for the others: top-dose activity, positive = growth rescue, hits mostly activators; 330,000 compounds, 0.19% hits; AID 485353; S. cerevisiae expressing SARS-CoV PLpro, growth rescue; calls by dose curve; also: potency is read from the fitted curve at half-maximal effect; 0% is about no effect; nearly all actives have a fitted effect of over 55% in size
Pf growth 96h = P. falciparum growth inhibition at 96 hour, primary screen for plastid delayed-death inhibitors; P. falciparum luciferase reporter growth, 96 h; Potency, µM (doses to about 28.7 µM), for the others: top-dose activity change, negative = inhibition, hits mostly inhibitors; 320,000 compounds, 6.9% hits; also: potency is read from the fitted curve at half-maximal effect; % is scaled to controls: 0 for no effect and ±100 for the full control effect
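Luminescence readout: decreased luciferase signal marks inhibited growth of reporter-expressing P. falciparum in infected red cells (2% hematocrit, 0.05% parasitemia final), exposed to compound two generations (96 h, 37 C, 5% CO2).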
CHX counter = affects cycloheximide protein synthesis inhibition readout, counter-screen | cell reporter, cycloheximide protein synthesis inhibition counterscreen | max response, % | 300,000 compounds, 12% hits | AID 2314; in the data active = max response mostly above about 13%, no sharp cut-off; inactive = mostly below about 14%; also: read at 38.3 µM for the half of the compounds with a filed dose; 0% is about no effect
Active calls of the source: *; i = inactive; ? = inconclusive; · = no result given; [ ] = remark or other dose. Unless noted, calls follow the shape of the dose curve; as a rule, active = well fitted curve in the direction sought with a large enough effect; inconclusive = small, poorly fitted or top-dose-only effect, or another doubt; inactive = no such curve, though single readings can be large; an effect the other way counts as inactive or inconclusive.

SMILES	Pf growth 48h	AMA1-RON2 inh	Shiga inhibitor	SARS PLpro yeast	Pf growth 96h	CHX counter
COc1ccc(Nc2ncnc3c2c(C)c(C)n3CCCN(C)C)cc1	52%	-11%	70*	1%	58%	47*
Cc1cc(Br)ccc1OCC(=O)NNC(=O)c1cnccn1	?	96%	12	?	12µM*	1
Cc1ccc2nc(N3C(=O)CNC3=S)sc2c1	?	14%	56*	-6%	-90%	47*
O=C1NC(c2ccccc2)C(C(=O)c2cccs2)=C1O (stereo not given)	13%	-24%	15	-2%	12µM*	6
O=C(O)c1ccc2c(c1)C(=O)N(N1C(=O)c3ccccc3C1=O)C2=O	14%	11%	-5	2%	9.3µM*	10
Cc1ccc(OCC(=O)NCCNC(=O)c2cnccn2)cc1C	2%	3%	15	17%	?	-1
CCCOc1ccc(S(=O)(=O)Nc2ccccn2)c2ccccc12	23%	-21%	·	1%	24%	-2
CCc1nnc(NS(=O)(=O)c2ccc(NC(=O)c3ccc(Cl)cc3)cc2)s1	?	-12%	-9	-5%	?	-2
COc1ccc(C)cc1Cn1nnc2ccccc21	?	9%	·	3%	33%	·
O=C(c1ccccc1F)N(Cc1ccc(F)cc1)C1CCS(=O)(=O)C1 (stereo not given)	-4%	9%	2	-3%	·	1
Cc1ccc(/C=N/NC(=O)c2cc(-c3ccncc3)nc3ccccc23)o1	5%	76%	-15	-6%	-12%	-1
O=C(CCOc1ccccc1)N1CCN(c2ccc(O)cc2)CC1	-15%	8%	63*	-1%	?	47*
CN(CC(=O)NC(=O)NCc1ccco1)Cc1nc2ccccc2c(=O)[nH]1	-6%	33%	-8	9%	15%[5.75 µM]	-2
CCc1ccc(NC(=O)c2ccccc2SC)cc1	-26%	-1%	47	0%	42%	31*
Cc1nc2ccccn2c1C(=O)Nc1ccc2c(c1)OCCO2	i	-3%	112*	-11%	260%	45*
O=S(=O)(CC(CN1CCCCC1)N1CCCCC1)c1ccccc1 (stereo not given)	-80%	-2%	54	15%	?	27*
Cc1ccc(S(=O)(=O)N/N=C\c2ccc([N+](=O)[O-])o2)cc1C	-8%	-5%	-16	-2%	4.1µM*	-7
[N-]=[N+]=CC(=O)c1ccnc(C(=O)C=[N+]=[N-])c1	-3%	-4%	-7	-1%	?	-3
Cc1cc(N/N=C/c2ccc([N+](=O)[O-])o2)nc2ccccc12	4.7µM*	-18%	48*	-26%	5.9µM*	15*
Cc1ccc(S(=O)(=O)NC(=O)C2(C)CCN2C(=O)c2ccc(C(F)(F)F)nc2C)cc1 (stereo not given)	·	4%	·	·	·	·
O=[N+]([O-])c1ccc(Cl)c(S(=O)(=O)/N=C(/c2ccccc2)N2CCOCC2)c1	10%	-1%	-21	2%	53%	6
COc1ccc(Oc2ccccc2C=O)cc1	31%	17%	4	-1%	36%	-2
O=C(CCc1nc(-c2ccccc2)no1)NCCc1ccccc1	21%	38%	-12	-2%	0%	12
CCN(CC)C(=O)Oc1ccnc2cc(Cl)ccc12	-12%	-6%	-20	0%	2%	-2
O=C(NCc1ccccc1)c1cccc(COc2cc(Cl)ccc2Cl)c1	18%	4%	118*	4%	?	41*
SMILES	Pf growth 48h	AMA1-RON2 inh	Shiga inhibitor	SARS PLpro yeast	Pf growth 96h	CHX counter
N#Cc1c(SCC(=O)Nc2cccc(C(F)(F)F)c2)sc2c(O)cc(=O)[nH]c12	26%	19%	16	0%	15%	-1
CCCCCOc1ccc(CSc2ncn[nH]2)cc1	144%	7%	72*	-44%	?	39*
Nn1c(SCc2cccc(F)c2)nnc1-c1cccnc1	56%	17%	24	1%	82%	14
CC1=Nc2cc(C(=O)NCCCOC(C)C)ccc2Sc2ccc(C)cc21	7.4µM*	-4%	-10	-2%	45%	-9
Cc1ccsc1/C=C/c1n[nH]c(=O)c(C#N)c1C	28%	-5%	6	2%	18%	-3
COc1cc(/C=N/NC(=O)c2cc[n+]([O-])cc2)ccc1O	-1%	58%	26	1%	28%	-5
O=C(Oc1ccc(Cl)cc1)N1CCOCC1	45%	11%	27*	-3%	?	16*
CCCCCP(=O)(O)c1ccccc1	15%	7%	-8	-1%	32%	-2
CCNC(=O)CSc1nnc(-c2cccc(S(=O)(=O)N(CC)CC)c2)n1CCc1ccccc1	?	12%	-5	4%	?	-2
O=C1CCN(Cl)C(=O)N1Cl	·	4%	·	·	·	·
O=C(NC1CCCCC1)c1cc(-c2ccc(Cl)cc2)on1	77%	5%	-4	10%	16%	-2
COc1cc2c(cc1NC(=O)c1cccc(S(=O)(=O)N(C)C)c1)oc1ccccc12	15%	0%	67*	3%	68%	25*
Cc1ccc(S(=O)(=O)N/N=C\c2ccc([N+](=O)[O-])o2)cc1	4%	-4%	-7	-29%	5%	10
O=C(NC1CCCC1)c1cc(-c2ccc(Cl)cc2)on1	83%	0%	59*	0%	142%	27*
Cc1nnc(C)c2c(C)n(-c3ccc(Cl)c(N)c3)c(C)c12	-28%	-4%	1	-4%	13µM*	-3
O=Cc1cn(-c2ccccc2)nc1-c1cccc([N+](=O)[O-])c1	·	-6%	·	·	·	·
CC1CCN(Cc2cc(=O)oc3ccc(C(C)C)cc23)CC1	3.3µM*	3%	3	1%	1.9µM*	3
Cc1cc(C)nc(NC(=NCCc2c[nH]c3ccccc23)NC(=O)Nc2ccccc2)n1	5.2µM*	0%	-6	-13%	4.7µM*	-3
COC(=O)C1CCN(Cc2c(C(=O)N3C[C@@H](C)O[C@@H](C)C3)nc3ccc(Cl)cn23)CC1	2%	10%	-15	1%	?	1
Nc1nonc1NC(=O)CSc1nc2ccccc2s1	19%	0%	12	·	10µM*	18
CN1CCN(C(=O)/C=C/c2ccc([N+](=O)[O-])o2)CC1	12µM*	-9%	29*	2%	?	19*
FC(F)(F)c1ccc(NC2=NCCCS2)cc1	75%	0%	43*	-4%	29%	30*
